MITF act: increases MITF-driven TRPM1 promoter luciferase signal | SK-MEL-5 TRPM1-promoter luciferase, 24 h; % of positive control, neutral wells = 0 | 300,000 compounds, 0.75% hits | activation, % at 12.5 µM;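 active = mean activation of at least 80% with every replicate also reaching 80%; inconclusive = mean reaches 80% but some replicate falls short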
AHR activator: activates the human aryl hydrocarbon receptor. P35869. AHR-responsive luciferase reporter cells, luminescence. activation, % at 5 µM. 320,000 compounds, 2.5% hits. AID 2796; in the data active = activation above about 47%
Target sequence (P35869 whole entry, looked up): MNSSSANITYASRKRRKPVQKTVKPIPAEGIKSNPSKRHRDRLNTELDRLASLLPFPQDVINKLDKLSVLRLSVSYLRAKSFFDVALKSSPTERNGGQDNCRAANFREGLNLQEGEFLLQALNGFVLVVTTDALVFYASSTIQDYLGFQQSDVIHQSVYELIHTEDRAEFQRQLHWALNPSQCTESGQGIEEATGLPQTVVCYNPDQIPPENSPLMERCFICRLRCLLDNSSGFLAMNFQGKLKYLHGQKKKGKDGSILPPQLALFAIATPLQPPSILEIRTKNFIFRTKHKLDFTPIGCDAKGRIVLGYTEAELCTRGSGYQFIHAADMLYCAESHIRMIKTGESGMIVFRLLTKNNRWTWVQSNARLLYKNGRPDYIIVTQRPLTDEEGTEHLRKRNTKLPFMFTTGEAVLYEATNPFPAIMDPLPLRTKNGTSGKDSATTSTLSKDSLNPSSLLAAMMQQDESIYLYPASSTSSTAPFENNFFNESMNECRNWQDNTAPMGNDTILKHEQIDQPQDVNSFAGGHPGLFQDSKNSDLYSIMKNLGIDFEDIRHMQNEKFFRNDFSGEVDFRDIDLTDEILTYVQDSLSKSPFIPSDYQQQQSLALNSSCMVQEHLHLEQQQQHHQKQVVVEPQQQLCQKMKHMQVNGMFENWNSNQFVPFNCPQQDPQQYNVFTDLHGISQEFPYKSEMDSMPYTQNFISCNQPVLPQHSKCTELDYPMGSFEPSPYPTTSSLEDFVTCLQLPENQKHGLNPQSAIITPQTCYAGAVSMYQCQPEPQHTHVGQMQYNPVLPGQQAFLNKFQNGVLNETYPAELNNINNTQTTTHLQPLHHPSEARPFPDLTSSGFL
esBAF inh: SWI/SNF esBAF complex inhibition. mouse ES cells, Bmi1-luciferase knock-in reporter, 24 h; 100% = twice the neutral-well signal. 350,000 compounds, 2% hits. reporter increase, % at 12.5 µM. AID 602393; in the data active = activation above about 40%; inconclusive = no clear call, values can overlap the other calls;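 note: a rise in the Bmi1 reporter signal indicates esBAF inhibition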
Wnt bcat act: activates Wnt/beta-catenin signaling in a reporter cell assay; activator, plate reader; activation, % at 9.35 µM; 300,000 compounds, 1.2% hits; AID 743398; in the data active = activation above about 30%, passing the limit was not always enough; inconclusive = no clear call, values can overlap the other calls
FXN GAA850 act: frataxin GAA850 promoter activation; HEK293 lucGAA850 FXN promoter luciferase reporter, 24 h; percent of 10 µM SAHA response; activation, % at 6 µM; 360,000 compounds, 0.56% hits;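 active = activation above the average of all compounds screened plus 3 SD, cutoff fixed separately per campaign, cut at about 7.5% in these data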
Large screens that a line does not name were inactive. Hits are enriched below; roughly 4.2% of the tested compounds scored in any of these assays.

COc1ccc(NC(=O)N(C)C[C@@H]2Oc3c(NS(=O)(=O)c4cn(C)cn4)cccc3C(=O)N([C@@H](C)CO)C[C@H]2C)cc1	none (no result: MITF act, AHR activator, Wnt bcat act, FXN GAA850 act)
COc1ccc(C(CNC(=O)c2oc3ccccc3c2C)N2CCCC2)cc1 (configuration not stated)	AHR activator 47
CCCNC(=O)N1C[C@H](C)[C@H](OC)CN(C)C(=O)c2ccc(NC(=O)CCC)cc2OC[C@@H]1C	none (no result: MITF act, AHR activator, Wnt bcat act, FXN GAA850 act)
COCC(=O)Nc1ccc2c(c1)OC[C@@H](C)N(C(=O)Cc1cccnc1)C[C@@H](C)[C@H](OC)CN(C)C2=O	none (no result: MITF act, AHR activator, Wnt bcat act, FXN GAA850 act)
CC(C)(C)c1ccc(C2=CC(c3ccccc3F)n3ncnc3N2)cc1 (configuration not stated)	none
COc1ccc2nc(NNC(=O)COc3ccccc3)sc2c1	AHR activator 71.5 (no result: esBAF inh)
CC(C)(C)c1ccc(NNC(=O)C2CCC2)cc1	AHR activator 73 (no result: MITF act, esBAF inh)
O=C(C[C@@H]1CC[C@@H]2[C@H](COC[C@H](O)CN2Cc2ccc(F)cc2)O1)N1CCc2ccccc2C1	none (no result: MITF act, AHR activator, Wnt bcat act, FXN GAA850 act)
CC1(C)CSC(=NCCc2ccccc2)N1	esBAF inh 45
Cn1c2ccccc2c2nnc(SCC(=O)Nc3cccc(O)c3)nc21	AHR activator 66 (no result: MITF act)
c1ccc(NC2=Nc3ccccc3CC2)cc1	MITF act inconclusive, esBAF inh 46 (no result: Wnt bcat act)
O=C(O)c1ccc(N/N=C/c2ccncc2)cc1	none (no result: esBAF inh)
Cc1ccc(CONC(=O)c2ccc(Cl)cc2)cc1	AHR activator 73.1, Wnt bcat act 34.3
Cc1ccc(C(=O)Nc2cccnc2)cc1Cl	esBAF inh 55 (no result: MITF act)
C[C@H](CO)N1C[C@H](C)[C@@H](CN(C)Cc2ccc3c(c2)OCO3)Oc2ccc(NS(=O)(=O)c3cn(C)cn3)cc2CC1=O	none (no result: MITF act, AHR activator, Wnt bcat act, FXN GAA850 act)
COc1ccccc1S(=O)(=O)N[C@H]1C=C[C@H](CC(=O)N2CCN(C)CC2)O[C@@H]1CO	none (no result: MITF act, AHR activator, Wnt bcat act, FXN GAA850 act)
O=C(c1cc2c(s1)-c1ccccc1OC2)N1CCN(c2ccccc2)CC1	none
Cc1ccc(Cn2c(=S)[nH]c3ccc(N4CCOCC4)cc3c2=O)o1	none (no result: MITF act, esBAF inh)
Nc1c(C(=O)O)cnc2c(-c3ccc(Cl)cc3)cnn12	AHR activator 98, esBAF inh 47
O=C(N[C@@H]1CC[C@@H](CC(=O)N2CCOCC2)O[C@H]1CO)c1ccccn1	none (no result: MITF act, AHR activator, Wnt bcat act, FXN GAA850 act)
COc1ccc([N+](=O)[O-])cc1/C=N/NC(=O)CNC(=O)C(c1ccccc1)c1ccccc1	none (no result: esBAF inh, Wnt bcat act)
COc1cc(C=NNc2ccccc2[N+](=O)[O-])cc(OC)c1OC	none (no result: MITF act, AHR activator)
CC(=O)c1c(C)[nH]c(C(=O)COC(=O)c2nccnc2N)c1C	none
CCCNC(=O)Nc1ccc2c(c1)C(=O)N(C)C[C@H](OC)[C@@H](C)CN(C(=O)C1CCCCC1)[C@H](C)CO2	none (no result: MITF act, AHR activator, Wnt bcat act, FXN GAA850 act)
COc1ccc(OC)c(-c2csc(NC(=O)C3=COCCO3)n2)c1	AHR activator 50 (no result: esBAF inh)
C[C@H](CO)N1C[C@H](C)[C@@H](CN(C)C(=O)C2CCCCC2)OCCCC[C@H](C)Oc2ccc(NC(=O)Cc3ccccc3)cc2C1=O	none (no result: MITF act, AHR activator, Wnt bcat act, FXN GAA850 act)
N#Cc1c(-c2ccccc2)c(C#N)c2nc3ccccc3n2c1N	none (no result: esBAF inh)
CN(C)C(=O)C[C@@H]1CC[C@@H]2[C@@H](COc3ccc(NC(=O)Nc4cccc(Cl)c4)cc3C(=O)N2C)O1	none (no result: MITF act, AHR activator, Wnt bcat act, FXN GAA850 act)
C[C@H]1CN([C@@H](C)CO)C(=O)c2cc(NC(=O)Cn3cnnn3)ccc2O[C@H]1CN(C)CC1CCCCC1	none (no result: MITF act, AHR activator, Wnt bcat act, FXN GAA850 act)
COc1cccc2cc3c(=O)n(-c4ccccc4)nc-3oc12	AHR activator 49
CCC(=O)N1C[C@@H](C)[C@H](OC)CN(C)C(=O)c2cc(NC(=O)c3cnccn3)ccc2OC[C@@H]1C	none (no result: MITF act, AHR activator, Wnt bcat act, FXN GAA850 act)
C=C1C(=O)O[C@H]2[C@H]1[C@@H](O)CC(=C)[C@@H]1CC(=O)[C@@H](C)[C@H]21	FXN GAA850 act 9.3 (no result: Wnt bcat act)
O=C(COC(=O)c1ccc(N2CCCC2=O)cc1)Nc1ccccc1	none
COc1ccc(OCc2nc(N)nc(Nc3ccccc3)n2)cc1	none (no result: esBAF inh)
CCOC(=O)c1cc(-c2csc(N/N=C/c3ccccc3Cl)n2)on1	AHR activator 50 (no result: esBAF inh)
CCOc1ccc(NC(=O)C2CCCN(c3cnccn3)C2)cc1 (configuration not stated)	AHR activator 64
CC(=O)NC1C(c2nc3ccccc3s2)=C(c2ccccc2)C(=O)N1c1ccc(C)cc1 (configuration not stated)	Wnt bcat act 33 (no result: MITF act)
CCC(C)NC(=O)c1ccc2c(Cl)c3c(nc2c1)CCC3 (configuration not stated)	esBAF inh 53, Wnt bcat act 42
O=C(C[C@@H]1CC[C@H]2[C@@H](COC[C@H](O)CN2Cc2ccc3c(c2)OCO3)O1)Nc1ccc(-c2ccccc2)cc1	none (no result: MITF act, AHR activator, Wnt bcat act, FXN GAA850 act)
Cc1nn(-c2ccccc2)c2nc(-c3ccncc3)cc(C(=O)NCc3ccco3)c12	AHR activator 65
O=C(Nc1cccc(Cl)c1)c1ccc2ncsc2c1	esBAF inh 48
CCC(C)NC(=O)c1ccc2c(SCC(=O)O)c3c(nc2c1)CCCC3 (configuration not stated)	none
Cc1[nH]c2ccc(F)cc2c1CCN1C(=O)OC(C)(C)C1(C)O (configuration not stated)	Wnt bcat act 39
CCSc1nnc(-c2c[nH]c3ccccc23)o1	esBAF inh 49 (no result: Wnt bcat act)
CN(C(=O)CSc1ncnc2sccc12)C1CCCCC1	esBAF inh 75, Wnt bcat act 47
CC(=O)Nc1ccc(/C=N/N2C(C)CCCC2C)cc1 (configuration not stated)	none (no result: esBAF inh)
S=c1nccc(-c2ccc3c(c2)CCO3)[nH]1	none (no result: MITF act, esBAF inh)
C[C@H]1CCCCO[C@@H](CN(C)C(=O)Nc2ccc(F)cc2)[C@@H](C)CN([C@@H](C)CO)C(=O)c2cc(NC(=O)c3ccncc3)ccc2O1	none (no result: MITF act, AHR activator, Wnt bcat act, FXN GAA850 act)
CCCNC(=O)N1C[C@@H](O)COC[C@H]2O[C@H](CC(=O)NCc3ccncn3)CC[C@@H]21	none (no result: MITF act, AHR activator, Wnt bcat act, FXN GAA850 act)
Cc1cc(NC(=O)Nc2ccc(C)c(C)c2)no1	Wnt bcat act 32 (no result: esBAF inh)
N#Cc1cc(-c2ccccc2)oc1NC(=O)c1ccccc1	none (no result: MITF act)
Cc1noc(C)c1NC(=O)Nc1ccc2c(c1)C(=O)N([C@@H](C)CO)C[C@H](C)[C@@H](CN(C)CC1CCCCC1)OCCCC[C@H](C)O2	none (no result: MITF act, AHR activator, Wnt bcat act, FXN GAA850 act)
COC(=O)C1C(=O)c2c([nH]c(C(=O)OC3CCCCCC3)c2C)CC1C (configuration not stated)	MITF act 86.9
O=c1c2c3c(sc2ncn1/N=C/c1ccco1)CCCC3	none
CCC(=O)N1CCC1(C)C(=O)Nc1cc(-c2ccccc2)nn1C (configuration not stated)	esBAF inh 65.1 (no result: MITF act, AHR activator)
Cc1n(CC(=O)c2ccc(F)cc2)c2ccccc2[n+]1C	none (no result: esBAF inh, Wnt bcat act)
COc1ccc(-c2csc(NCc3ccco3)n2)cc1C	MITF act inconclusive, esBAF inh 66 (no result: Wnt bcat act)
CC(=O)c1cnc2c(-c3ccc(Cl)cc3)cnn2c1C	esBAF inh 75 (no result: Wnt bcat act)
Cc1ccc(-c2cc(C(=O)NC3CCCCC3)no2)cc1	MITF act 114
Cc1noc(C)c1S(=O)(=O)Nc1ccc2c(c1)CC(=O)N([C@H](C)CO)C[C@@H](C)[C@@H](CN(C)Cc1ccc3c(c1)OCO3)O2	none (no result: MITF act, AHR activator, Wnt bcat act, FXN GAA850 act)
Cn1cccc1C(=O)OCC(=O)N1CCc2ccccc2C1	none (no result: MITF act, AHR activator)
Cc1ccc(NC(=O)Nc2ccccc2C(=O)NCc2ccccc2)cc1	esBAF inh 51 (no result: Wnt bcat act)
Cc1cccc2c1nc(-c1ccccc1)n1nnnc21	AHR activator 56.9 (no result: Wnt bcat act)
COc1cc(N=CC2=C(O)c3ccccc3C2=O)cc(OC)c1	esBAF inh 43
CCOC(=O)c1ccc(NC(=S)NC(=O)C2CCCC2)cc1	none

Source: PubChem (several laboratories)
